Assay outcomes as filed in PubChem BioAssay.
GLP-1R agonist = qHTS of GLP-1 Receptor Agonists; AID 624172, 2012; 0.007% of 380,000 active; Glucagon-like peptide 1 receptor (Homo sapiens), P43220; HEK293 GLP-1R CRE-luciferase, luminescence, 4-6 h; cells express a hypersensitive GLP-1R form; Potency, µM (series often up to 45.6 µM), inactives show at the top dose activation, usual class: activators; further: % of control where 0% means no effect
Target sequence (P43220 whole entry, looked up): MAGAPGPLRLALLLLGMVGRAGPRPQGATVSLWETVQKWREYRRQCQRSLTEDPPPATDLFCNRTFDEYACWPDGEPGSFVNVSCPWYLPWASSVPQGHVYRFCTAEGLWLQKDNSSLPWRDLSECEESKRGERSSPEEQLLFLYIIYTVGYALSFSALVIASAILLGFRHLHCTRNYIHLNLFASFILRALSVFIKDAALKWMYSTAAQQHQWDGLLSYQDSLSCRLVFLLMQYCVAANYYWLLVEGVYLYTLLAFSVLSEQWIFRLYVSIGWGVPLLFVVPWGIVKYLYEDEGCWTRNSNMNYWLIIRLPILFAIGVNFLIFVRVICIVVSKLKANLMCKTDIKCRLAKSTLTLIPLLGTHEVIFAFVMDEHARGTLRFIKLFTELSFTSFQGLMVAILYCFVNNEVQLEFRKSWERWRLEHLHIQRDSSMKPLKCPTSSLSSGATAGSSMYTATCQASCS
TGFb SMAD3 inh = qHTS for Inhibitors of TGF-b. Potency, µM (top dose mostly 46.1 µM), inactives show at the top dose activity, negative = inhibition, hits mostly inhibitors. HepG2 CAGA-GFP TGF-b/SMAD3 reporter, GFP fluorescence, 18 h; TGF-beta stimulated, 500 pg/mL final. 1.2% of 410,000 active; further: on the % scale 0 is the no-effect control and ±100 the full control effect; nearly all actives have a fitted effect of over 65% in size
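HEPG2 CAGA-GFP reporter cells (1000/well, DMEM with 1% FBS) received compounds, then recombinant TGF-beta at 500 pg/mL final for 18 hours at 37 degrees C. Per-cell GFP summed per well was normalised to unstimulated and stimulated DMSO controls before curve fitting.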
S2 tox = Viability Counterscreen for Primary qHTS for Inhibitors of ATXN expression. S2 cells (HEK-293 line with an ATXN2-luciferase reporter) viability, CellTiter-Fluor protease fluorescence, 24 h. Potency, µM (highest dose often 56.7 µM), usual class: cytotoxic. 0.49% of 400,000 active; further: nearly all actives have a fitted effect of over 40% in size
GLP1R inv ag = qHTS of GLP-1 Receptor Inverse Agonists (Inhibition Mode); Potency, µM (doses to about 38.3 µM), without a hit: at the top dose activity change, negative = inhibition, hits mostly inhibitors; HEK293 GLP-1R CRE-luciferase, luminescence, 24 h; GLP-1R form is constitutively active; 1.6% of 410,000 active; further: on the % scale 0 is the no-effect control and ±100 the full control effect; nearly all actives have a fitted effect of over 55% in size
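Readout was luciferase luminescence, measured 12 min after detection reagent at room temperature. Beforehand, GLP-1R reporter HEK293 cells had sat 12 h, then received compounds for 24 hr at 37 deg C.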
HepG2 tox = qHTS for Inhibitors of TGF-b: Cytotox Counterscreen; HepG2 CAGA-GFP viability, ATP luminescence, 18 h; Potency, µM (titrated, usually from 46.1 µM), for the others: top-dose activity change, negative = cytotoxicity, hits mostly cytotoxic; 0.76% of 410,000 active
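CellTiter-Glo luminescence gave cytotoxicity after 18 hours at 37 degrees C. The cells were HepG2 CAGA-GFP in 1% FBS DMEM, stimulated with 500 pg/mL TGF-beta after compound addition. %Activity was normalised to no-cell wells (complete cell-killing) and DMSO (no toxicity), and curves were fitted and classified.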
ATXN2 expr inh = Primary qHTS for Inhibitors of ATXN expression | HEK-293 ATXN2-luciferase reporter, luminescence, 24 h | Potency, µM (doses to about 57 µM), for the others: top-dose activity change, negative = inhibition, hits mostly inhibitors | 0.72% of 360,000 active | AID 1745845, 2022; further: on the % scale 0 is the no-effect control and ±100 the full control effect; nearly all actives have a fitted effect of over 55% in size
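ATXN2-luciferase reporter cells (luciferase flanked by upstream and downstream ATXN2 gene portions) were treated 24 h at 37 °C with compounds at up to 57 uM. SteadyGlo luminescence gave expression; GF-AFC fluorescence gave viability.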
The depositor's hits bear a star; i = inactive; ? = inconclusive; nt = not tested or not shown; ! = a repeat was not active; [ ] = remark or other dose. Sampled rows, rich in hits. Any-hit rate of the full collection: about 3.7%. The call rests on the fitted dose curve; in most records, active means well fitted curve in the direction sought with a large enough effect; inconclusive means small, poorly fitted or top-dose-only effect, or another doubt; inactive means no such curve, though single readings can be large; an effect the other way counts as inactive or inconclusive. Potency means the concentration at half of the fitted maximal effect.

SMILES	GLP-1R agonist	TGFb SMAD3 inh	S2 tox	GLP1R inv ag	HepG2 tox	ATXN2 expr inh
CCOc1cc(CNCCCN2CCOCC2)cc(Br)c1OCC(=O)Nc1cccc(C(F)(F)F)c1	1%	?	nt	?	18µM*	22µM*
CNC(=O)c1sc(N2N=C3/C(=C/c4ccccc4)CCCC3C2c2ccccc2)nc1C (stereo not drawn)	12%	-4%	nt	-20%	-37%	13µM*
COc1cc2nc(N(C)CCCNC(=O)[C@@H]3CCCO3)nc(N)c2cc1OC	5%[19.8 µM]	nt	nt	nt	nt	nt
CCOC(=O)c1c(CN2CCN(CCO)CC2)n(-c2ccccc2)c2cc(Br)c(O)cc12	16%	?	?	2.2µM*	-54%	?
COc1ccc(OCC(O)Cn2c(=N)n(CCN3CCCCC3)c3ccccc32)cc1 (stereo not drawn)	4%	?	?	10µM*!	-53%	-33%
CCCSc1oc(-c2cccs2)nc1S(=O)(=O)c1ccc(C)cc1	nt	-24%	i	?	0%	-8%
O=C1CC(c2ccccc2)Cc2[nH]c(=O)c(C(=O)Nc3ccc(F)cc3)cc21 (stereo not drawn)	nt	-3%	i	-12%	-31%	9%
COc1cc(NC(=O)c2cccc3c(-c4cnn(C)c4)coc23)cc(OC)c1OC	-3%	49%	?	?	36%	18µM*
O=C1Nc2cc(C(=O)NCCCN3CCCC3)ccc2S/C1=C/c1cccc(Cl)c1	20%	?	?	?	16µM*	nt
CC(=NNC(=S)Nc1ccccc1)c1ccccn1	16%	?	?	-37%	-38%	nt
Cn1cc(CN2CCC(C(=O)Nc3ccc(Oc4ccccc4F)cc3)CC2)cn1	-3%	-19%	i	11µM*	-31%	0%
O=S(=O)(O)OCC1OC(OC2(COS(=O)(=O)O)OC(COS(=O)(=O)O)C(OS(=O)(=O)O)C2OS(=O)(=O)O)C(OS(=O)(=O)O)C(OS(=O)(=O)O)C1OS(=O)(=O)O (stereo not drawn)	-3%	nt	nt	nt	nt	nt
Cc1ccc(Cl)cc1N1CCN(C(=O)COc2ccc3c(c2)CCC3)CC1	20%	?	i	10µM*	-33%	-13%
N#Cc1c(N)[nH]c2ccc(Sc3ccccc3)cc12	2%	16µM*	?	?	1%	2%
Cc1ccc(C(C)C)c(OCCOCCN2CCNCC2)c1	-1%	-13%	i	-74%	-30%	12%
COc1cc(NCCCCCCN)c2ncccc2c1OC	-4%	0%	?	?	-7%	16µM*
COc1ccc(NC(=O)CCS(=O)(=O)c2ccc3c(c2)n(C)c(=O)c(=O)n3C)cc1Cl	nt	nt	nt	7%	1%	nt
O=C(CSCc1cccc(Br)c1)N=Nc1c(O)[nH]c2ccccc12	14%	-4%	i	?	-37%	0%
Cc1cccc[n+]1CCCCCCCCCC[n+]1ccccc1C	-4%	?	?	-5%	-14%	-9%[11.3 µM]
CC(C)(C)C1CCc2c(sc(NC(=O)CCC(=O)O)c2C(=O)Nc2ccccc2C(F)(F)F)C1 (stereo not drawn)	nt	?	nt	?	16µM*	nt
Cc1ccccc1-c1nc2c(=O)n(C)c(=O)nc-2n(C)n1	nt	0.63µM*	nt	nt	1.1µM*	nt
C=CCC[C@H](Cc1ccc(F)cc1)C(=O)OC[C@@H](Cc1c[nH]c2ccccc12)NC(=O)[C@@H](CC=C)CC(=O)N[C@@H](CO)Cc1ccccc1	3%	10µM*	13µM*	7.1µM*	-56%	?
CCOc1ccc(/C=C2\SC(=S)N(CCC(=O)N(CCO)c3ccccc3)C2=O)cc1	-12%	?	?	?	-6%	-37%
COc1ccc(S(=O)(=O)Cc2ccc(C(=O)N3CCN(c4cccc(C)c4C)CC3)o2)cc1	-6%	?	?	?	-21%	?
O=C(COc1ccc(Br)cc1Cl)NC(=O)NC1CCCC1	12%	2%	i	3.5µM*	3%	nt
SMILES	GLP-1R agonist	TGFb SMAD3 inh	S2 tox	GLP1R inv ag	HepG2 tox	ATXN2 expr inh
C#CCOCCOCCOCCNc1nc(N2CCN(C(=O)CCCCCCCCCCNC(=O)[C@H](CCCCN)n3cc(CCCC(=O)O)nn3)CC2)nc(N2CCN(C(=O)CCCCCCCCCCNC(=O)[C@@H]([C@H](C)O)n3cc(C)nn3)CC2)n1	7%	11µM*	i	32%	-3%	3%
COc1cccc(CNc2ncnc3sc(C(=O)N4CCOCC4)c(C)c23)c1OC	nt	nt	i	nt	nt	nt
Cc1ccc(NC(=O)Cn2c(=O)n(CCCCC(=O)NCc3ccc4c(c3)OCO4)c(=O)c3ccccc32)cc1	1%	0%	i	5%	5%	0%
CN(C)c1nc2cc(Cl)ccc2cc1CN(Cc1ccc2c(c1)OCO2)C(=O)c1ccoc1	nt	nt	i	nt	nt	nt
C=CCCN(Cc1ccc(OC)cc1)S(=O)(=O)c1ccccc1Br	nt	?	nt	nt	-28%	nt
Cc1cccc(C2CC(c3ccccc3)=NN2c2ccc(S(N)(=O)=O)cc2)c1 (stereo not drawn)	-1%	?	i	?	11µM*	?
CCCCOc1ccc(Br)cc1/C(C)=N/NC1=NCCN1	3%	?	nt	2.8µM*	11µM*	18µM*
CCN1CCN(CCCN(Cc2ccco2)C(=S)Nc2ccc(Cl)c(C)c2)CC1	-2%	-12%	i	-5%[7.66 µM]	11µM*	-22%
CCOC(=O)C1=C(N)c2ccccc2CC1C1CCCC1 (stereo not drawn)	13%	13µM*	i	?	-116%	nt
O=[N+]([O-])c1ccc(O/N=[N+](\[O-])N2CCN(c3ncccn3)CC2)c([N+](=O)[O-])c1	nt	10µM*	nt	nt	-91%	nt
CC(OC(=O)c1ccccc1OCCOc1ccccc1)C(=O)Nc1ccc(Br)cc1 (stereo not drawn)	nt	4%	nt	nt	-26%	nt
O=C1CCC(/C=C/c2ccccc2)=NN1Cc1ccccc1Cl	1%	?	i	10µM*	-1%	-15%
CC(C)(C)OC(=O)CC[C@@H](C(=O)NCCCCCCCCCCC(=O)N1CCN(C(=O)OC(C)(C)C)CC1)n1cc(CCCCCNC(=O)OC(C)(C)C)nn1	10%	-20%	i	?	-19%	8%
NC1=C(Cl)C(=O)c2ccc(S(N)(=O)=O)cc2C1=O	-20%	?	3.5µM*	?	0.56µM*	3.5µM*
CCN(CC)C(=O)C1CCCN(c2ncnc3c2cnn3-c2ccc(Cl)cc2)C1 (stereo not drawn)	3%	-2%	?	?	-25%	13µM*
COCCCOc1cc(NCc2ccccc2)c2ncn(C(C)C)c2c1	?	7%	i	-14%	-2%	-3%
Cc1ccc(-n2nc(CO)c(C(=O)NCc3cccnc3)n2)cc1C	nt	?	nt	?	-17%	nt
Clc1ccc(/C=C/c2nc3ccccc3[nH]2)cc1	-22%	0%	?	?	11µM*	?
